# Results taken from PubChem BioAssay.
# Several values for one entry are separate records, joined by “and”; a condition that tells them apart may be missing. Equal values may be shown once. Records with an inconclusive call do not appear. Activity calls are given as the source filed them. Cut-off read from the data, not from the text of the source, unless noted: active = inhibition above about 80%; inactive = the rest.
# Experiments:
# [1] = growth inhibition of DIPG glioma cells, dose response, cell-based, SU-DIPG-XIII, MIPE4.0, CellTiter-Glo, qHTS (AID 1347061; cut-off not given, nearly all actives have AC50 up to about 37 µM;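 note: cells exposed to compound for 48 hours before readout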); conditions: SU-DIPG-XIII viability, CellTiter-Glo ATP luminescence
# [2] = growth inhibition of DIPG glioma cells, dose response, cell-based, JHH-DIPG-1, MIPE4.0, CellTiter-Glo, qHTS (AID 1347062; cut-off not given, nearly all actives have AC50 up to about 27 µM;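 note: cells exposed to compound for two days before readout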); conditions: JHH-DIPG-1 viability, CellTiter-Glo ATP luminescence
# [3] = growth inhibition of DIPG glioma cells, dose response, cell-based, SU-DIPG-IV, MIPE4.0, CellTiter-Glo, qHTS (AID 1347063; cut-off not given, nearly all actives have AC50 up to about 30 µM;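 note: compound exposure lasted 48 hours before the viability readout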); conditions: SU-DIPG-IV viability, CellTiter-Glo ATP luminescence
# [4] = growth inhibition of DIPG glioma cells, dose response, cell-based, SU-DIPG-XIII, MIPE5.0, CellTiter-Glo, qHTS (AID 1347064; cut-off not given, nearly all actives have AC50 up to about 23 µM;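 note: cells exposed to compound for 48 hours before the viability read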); conditions: SU-DIPG-XIII viability, CellTiter-Glo ATP luminescence
# [5] = viability loss in pontine glioma line – cell-based, SU-DIPG-XXV, MIPE5.0, CellTiter-Glo, qHTS, dose response (AID 1347065; cut-off not given, nearly all actives have AC50 up to about 26 µM;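 note: cells exposed to compound for 48 hours before ATP readout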); conditions: CellTiter-Glo ATP luminescence
# [6] = SU-DIPG-VI glioma cell viability, MIPE4.0 library, CellTiter-Glo luminescence, qHTS (AID 1347066; cut-off not given, nearly all actives have AC50 up to about 30 µM;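 note: cells exposed to compound for 48 hours before readout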); conditions: CellTiter-Glo ATP luminescence
# [7] = JHH-DIPG-1 glioma cell viability, MIPE5.0 library, CellTiter-Glo luminescence, qHTS (AID 1347067; cut-off not given, nearly all actives have AC50 up to about 26 µM;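 note: cells exposed to compound for 48 hours before readout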); conditions: JHH-DIPG-1 glioma viability, CellTiter-Glo ATP luminescence
# [8] = SU-DIPG-XXV glioma cell viability, MIPE5.0 library, qHTS (AID 1347068; cut-off not given, nearly all actives have IC50 up to about 30 µM;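 note: cells exposed to compound for 48 hours before viability readout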)
# [9] = sensitizers of A549 cells to miR-34 induction, primary screen, imaging, A549 dox-inducible miR-34, nuclei and caspase counts (AID 1347080;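 active = compounds whose cell count with miR-34 switched on is under 0.7 times the count with it off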); conditions: A549 miR-34 inducible, Hoechst nuclei count, 48 h
# [10] = modifiers of HSF1 nuclear foci, imaging, Selleck Cancer Library (AID 1347162; in the data active = plate-normalised HSF1 focus index below about 0.46); conditions: human cells, at 10 µM; SSMD: measured here: HSF1 foci SSMD mean; cell count: measured here: cell number; plate-normalised HSF1 focus index: stronger effect = lower value
# [11] = survival rescue of mitochondrial mutant cells in low glucose, primary screen, MELAS cybrids, Rieske KO mouse fibroblasts, CellTiter-Glo (AID 1508586;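 active = mean z-score across replicates of 1.96 or higher in either the MELAS or the Rieske mutant cell line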;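 note: z relative to plate mean and SD of compound and empty wells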)
# [12] = LFS_MB_P medulloblastoma growth inhibition, cell-based, chromothripsis tumors, cisplatin or BGB combos (AID 1671449); conditions: LFS_MB_P medulloblastoma cells;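 note: cells exposed for 96 hours; 0% = vehicle DMSO and 100% = killing by high DMSO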
# [13] = HDN33 neuroblastoma growth inhibition, cell-based, chromothripsis tumors, cisplatin or BGB combos (AID 1671450); conditions: HDN33 neuroblastoma cells, stronger effect = higher value;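 note: cells exposed to compound for four days; 0% = vehicle DMSO and 100% = cell killing by high DMSO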
# [14] = ICB984 medulloblastoma cell growth inhibition, synergistic combos for chromothripsis tumors, cisplatin or BGB combos (AID 1671451; call rule not given here;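 note: cells exposed for 96 hours before readout; 0% = vehicle DMSO and 100% = killing by high DMSO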); conditions: ICB984 medulloblastoma cells, drug combinations, stronger effect = higher value
# [15] = LFS_MB_1R medulloblastoma cell growth inhibition, synergistic combos for chromothripsis tumors, cisplatin or BGB combos (AID 1671452); conditions: LFS_MB_1R medulloblastoma cells, stronger effect = higher value;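 note: cells exposed for 96 hours before readout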
# [16] = HTB85 osteosarcoma cell growth inhibition, synergistic combos for chromothripsis tumors, BGB or cisplatin IC20 combos (AID 1671453); conditions: HTB85 osteosarcoma cells, drug combinations, stronger effect = higher value;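 note: cells exposed for 96 hours before readout; 0% = vehicle DMSO and 100% = high DMSO killing control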
# [17] = CRL2098 osteosarcoma cell growth inhibition, synergistic combos for chromothripsis tumors, BGB or cisplatin IC20 combos (AID 1671454); conditions: CRL2098 osteosarcoma cells, drug combinations, stronger effect = higher value;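 note: cells exposed for 96 h before readout; 0% = vehicle DMSO and 100% = killing by high DMSO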
# [18] = HD-MB03 medulloblastoma cell growth inhibition, synergistic combos for chromothripsis tumors, BGB or cisplatin IC20 combos (AID 1671455; in the data active = inhibition above about 83%;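 note: 0% = vehicle DMSO and 100% = high DMSO as cytotoxic control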); conditions: HD-MB03 medulloblastoma cells, stronger effect = higher value
# [19] = UWB1.289 ovarian carcinoma cell growth inhibition, synergistic combos for chromothripsis tumors, BGB or cisplatin combos (AID 1671456); conditions: UWB1.289 ovarian carcinoma cells, stronger effect = higher value;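 note: cells exposed to compound for four days; 0% = vehicle DMSO and 100% = killing by high DMSO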
# [20] = LFS_MB_2R medulloblastoma cell growth inhibition, synergistic combos for chromothripsis tumors, cisplatin combos (AID 1671457); conditions: LFS_MB_2R medulloblastoma cells, stronger effect = higher value;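 note: cells exposed to compound for four days before readout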
# [21] = MDA-MB-436 breast carcinoma cell growth inhibition, synergistic combos for chromothripsis tumors, BGB or cisplatin combos (AID 1671458; call rule not given here;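 note: cells exposed for 96 hours; 0% = vehicle DMSO and 100% = killing by high DMSO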); conditions: MDA-MB-436 breast carcinoma growth inhibition, drug combinations, stronger effect = higher value
# [22] = UWB1.289_BRCA1 ovarian cancer growth, cell-based, BGB or cisplatin combinations (AID 1671459); conditions: UWB1.289 BRCA1 ovarian carcinoma, drug combinations, stronger effect = higher value
# [23] = human astrocyte viability loss, single and combined drugs, cytotoxicity control for chromothriptic childhood tumor combination screen, cell-based, BGB or cisplatin IC20 combos (AID 1671460); conditions: Human astrocytes, drug combinations, stronger effect = higher value;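 note: cells exposed to compounds for 96 hours before viability readout; 0% = vehicle and 100% = killing control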
# [24] = growth inhibition of BT084 medulloblastoma cells, cell-based, ICGC_MB145, cisplatin and BGB IC40 combos (AID 1671461); conditions: drug combinations, stronger effect = higher value;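 note: cells exposed to drugs for 96 hours; 0% = vehicle DMSO and 100% = high DMSO full killing control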
# [25] = growth inhibition of RCMB18 medulloblastoma cells, cell-based, cisplatin and BGB IC40 combos (AID 1671462); conditions: stronger effect = higher value;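 note: cells exposed to compound for four days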
# [26] = growth inhibition of CRL1545 osteosarcoma cells, cell-based, cisplatin and BGB IC20 combos (AID 1671464); conditions: stronger effect = higher value;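 note: cells exposed to compound for 96 hours before readout; 0% = vehicle DMSO and 100% = high DMSO killing control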
# [27] = measured here: combination with BGB IC40, at 0.05 µM
# [28] = measured here: with BGB IC20 combination, at 0.5 µM
# [29] = measured here: with cisplatin IC20 combination, at 0.5 µM
# [30] = measured here: combination with cisplatin, at 0.5 µM
# [31] = measured here: combination with cisplatin, at 5 µM
smiles,measurement,setting,value
Nc1ccccc1NC(=O)c1ccc(CNC(=O)OCc2cccnc2)cc1,AC50,[1],14.8 µM (active)
same,AC50,[2],4.69 µM (active)
same,AC50,[3],1.32 µM (active)
same,AC50,[4],3.32 µM (active)
same,AC50,[5],2.35 µM (active)
same,AC50,[6],3.72 µM (active)
same,AC50,[7],2.95 µM (active)
same,IC50,[8],5.25 µM (active)
same,fold change,"[9]; stronger effect = lower value, cell number ratio, induced over uninduced",0.935 (inactive) and 1.04 (inactive)
same,fold change,[9]; measured here: relative caspase fold change +Dox/-Dox,1.69 and 0.81
same,cell count,"[9]; measured here: total cells with miR-34 induction, stronger effect = lower value",3300 and 2250
same,cell count,[9]; measured here: total cells without miR-34 induction,3530 and 2180
same,SSMD,[10],2.19
same,cell count,[10],6960
same,plate-normalised HSF1 focus index,[10],1.11 (inactive)
same,z-score,"[11]; MELAS cybrid survival, CellTiter-Glo 48 h, stronger effect = higher value",-0.681 (inactive)
same,z-score,"[11]; Rieske KO mouse fibroblast survival, CellTiter-Glo 72 h",-1.12
same,inhibition,"[12]; at 0.5 µM, stronger effect = higher value",20.5% (inactive) and 31.3% (inactive)
same,inhibition,"[12]; measured here: combination with BGB IC20, at 0.005 µM",9.17% and -14%
same,inhibition,"[12]; measured here: combination with BGB IC40, at 0.005 µM",-20.6% and -27.1%
same,inhibition,[12]; [27],-4.42% and -24.6%
same,inhibition,"[12]; measured here: combination with cisplatin, at 0.5 µM, stronger effect = higher value",46.4% and 85.2%
same,inhibition,"[12]; measured here: combination with cisplatin, at 5 µM, stronger effect = higher value",118% and 115%
same,inhibition,"[13]; BGB combo, at 5 µM",97.1% and 92.4%
same,inhibition,[13]; at 0.5 µM,44% (inactive) and 41% (inactive)
same,inhibition,"[13]; cisplatin combo, at 5 µM",99.7% and 97%
same,inhibition,[13]; [28],39.9% and 34.6%
same,inhibition,[13]; [29],48.7% and 57.6%
same,inhibition,"[13]; single agent, at 5 µM",99.3% and 93.9%
same,inhibition,"[14]; BGB IC20 combo, at 0.005 µM",36.5% and 11%
same,inhibition,"[14]; BGB IC40 combo, at 0.005 µM",24.4% and 20.7%
same,inhibition,"[14]; BGB IC40 combo, at 0.05 µM",97.8% and 93%
same,inhibition,[14]; at 0.5 µM,-31.6% (inactive) and -19.6% (inactive)
same,inhibition,"[14]; cisplatin combo, at 0.05 µM",97.7% and 92.8%
same,inhibition,"[14]; cisplatin combo, at 0.5 µM",-49.4% and -14.7%
same,inhibition,"[14]; cisplatin combo, at 5 µM",10.2% and -21.6%
same,inhibition,"[14]; measured here: 5 uM single agent, at 5 µM",20% and -23%
same,inhibition,[15]; at 0.5 µM,61% (inactive) and 41.3% (inactive)
same,inhibition,[15]; [27],-9.37% and -18.3%
same,inhibition,[15]; [30],79.3% and 71.8%
same,inhibition,[15]; [31],96.9% and 96.1%
same,inhibition,[16]; at 0.5 µM,57.3% (inactive) and 32.6% (inactive)
same,inhibition,"[16]; measured here: with BGB IC20, at 0.5 µM",48% and 25.2%
same,inhibition,"[16]; measured here: with BGB IC20, at 5 µM",97.7% and 98.3%
same,inhibition,"[16]; measured here: with cisplatin IC20, at 0.5 µM",80.3% and 42.5%
same,inhibition,"[16]; measured here: with cisplatin IC20, at 5 µM",99.8% and 98.9%
same,inhibition,"[16]; single agent, at 5 µM",99.3% and 97.6%
same,inhibition,[17]; at 0.5 µM,0.19% (inactive) and -6.59% (inactive)
same,inhibition,"[17]; measured here: combination with BGB at IC20, at 0.5 µM",-0.645% and -36.5%
same,inhibition,"[17]; measured here: combination with cisplatin at IC20, at 0.5 µM",30.1% and 43.8%
same,inhibition,[18]; at 0.5 µM,42.6% (inactive) and 20.9% (inactive)
same,inhibition,"[18]; measured here: combo with BGB at IC20, at 0.5 µM",34.7% and 26.6%
same,inhibition,"[18]; measured here: combo with cisplatin at IC20, at 0.5 µM",87.6% and 25.8%
same,inhibition,[19]; at 0.5 µM,18.2% (inactive) and 10.7% (inactive)
same,inhibition,"[19]; measured here: inhibition with BGB combination, at 0.05 µM",0.005% and -12.1%
same,inhibition,"[19]; measured here: inhibition with cisplatin combination, at 0.05 µM",-11.8% and 3.27%
same,inhibition,[20]; at 0.5 µM,39.2% (inactive) and 22.4% (inactive)
same,inhibition,[20]; [30],66.8% and 38.1%
same,inhibition,[20]; [31],99.8% and 92.3%
same,inhibition,[21]; at 0.5 µM,18.4% (inactive) and 2.92% (inactive)
same,inhibition,"[21]; measured here: BGB combination, at 0.5 µM",16.3% and -2.7%
same,inhibition,"[21]; measured here: BGB combination, at 5 µM",55.1% and 44.4%
same,inhibition,"[21]; measured here: cisplatin combination, at 0.5 µM",15.5% and -5.2%
same,inhibition,"[21]; measured here: cisplatin combination, at 5 µM",49.1% and 36.5%
same,inhibition,"[22]; BGB combination, concentration series, at 5 µM",98.1% and 86.1%
same,inhibition,[22]; at 0.5 µM,28.5% (inactive) and 10.5% (inactive)
same,inhibition,"[22]; cisplatin combination, concentration series, at 5 µM",104% and 98.8%
same,inhibition,[23]; at 0.5 µM,5.28% (inactive) and 8.78% (inactive)
same,inhibition,"[23]; measured here: combo with BGB IC20, at 0.5 µM",3.25% and 5.25%
same,inhibition,"[23]; measured here: combo with cisplatin IC20, at 0.5 µM",2.55% and 12.8%
same,inhibition,[24]; at 0.5 µM,46.5% (inactive) and 28.3% (inactive)
same,inhibition,"[24]; cisplatin combination, at 0.5 µM",67% and 52.4%
same,inhibition,"[24]; cisplatin combination, at 5 µM",97.3% and 96.5%
same,inhibition,"[24]; measured here: BGB IC40 combination 0.05 uM, at 0.05 µM",51.3% and 7.15%
same,inhibition,"[24]; single agent, at 5 µM",87.5% and 72.2%
same,inhibition,[25]; at 0.5 µM,49.1% (inactive) and 37.1% (inactive)
same,inhibition,"[25]; cisplatin combo, at 5 µM",94.3% and 95%
same,inhibition,"[25]; measured here: BGB IC40 combination, at 0.05 µM",11.6% and 4.4%
same,inhibition,[25]; [30],71.2% and 58%
same,inhibition,"[25]; single agent, at 5 µM",95.5% and 86.6%
same,inhibition,[26]; at 0.5 µM,74.5% (inactive) and 39.4% (inactive)
same,inhibition,[26]; [28],71.4% and 25.4%
same,inhibition,[26]; [29],76.1% and 45.2%
same,inhibition,"[26]; single agent, at 0.05 µM",28.6% and -12.8%
same,inhibition,"[26]; single agent, at 5 µM",73.7% and 44.8%
